PubChem BioAssay
Activity calls are given as the source filed them.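 How the source made its calls, unless noted: active means inhibition of the reporter signal at or above 50%; inactive means inhibition below 50%.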

Tests used:
[1] = inhibitors of TNFa-induced NFkB p65 translocation, primary screen, imaging, HUVEC, MLSMR starter and 10KST1 sets (AID 438;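 active means inhibition above 20% together with a positive visual image hit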;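 further: compound added about 3h40 before a 20 min TNFalpha stimulation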;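 on inhibition: signal is the nuclear over cytoplasmic p65 intensity ratio per well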); details: HUVEC TNFa-induced p65 nuclear translocation; cell count: measured here: nuclei count (cytotoxicity indicator), at 2.08 µM; inhibition: at 2 µM, stronger effect = higher value, 0% TNFa-plus-vehicle, 100% no-TNFa wells
[2] = reduction of polyQ htt aggregates in cells – imaging, exon1htt(103Q)mCFP cells, high-content imaging, primary screen (AID 483;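 active means visual image review flags a hit and inhibition of aggregation exceeds 20%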;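 further: compound exposure lasted 3 days before fixation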;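 on nuclei count: percent of the per-plate median nuclei count of sample wells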); details: exon1htt(103Q)mCFP cell line, aggregate imaging, at 2 µM; inhibition of aggregation: stronger effect = higher value; nuclei count: measured here: cell count, toxicity
[3] = endothelial E-selectin expression blockers – imaging, HUVEC, immunofluorescence, MLSMR starter and 10KST1 sets, primary screen (AID 487;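 active means visually confirmed hit in the image check and inhibition above 20%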;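 on inhibition: signal is fraction of cell area covered by stained E-selectin grains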;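 on nuclei count: 100% = median nuclei count of all wells on the same plate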); details: HUVEC TNFalpha-induced E-selectin immunofluorescence imaging, at 2 µM; inhibition: stronger effect = higher value; nuclei count: measured here: cell number, toxicity
[4] = molecular target: Voltage-gated potassium channel subunit beta-2 (Rattus norvegicus) (UniProt P62483); assay: inhibitors of rat Kvbeta2 reductase activity – biochemical, NADPH fluorescence, primary screen (AID 622;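 active means fluorescence slope higher than the sample average by over 3 SD, cut at about -0.22 in these data, passing the limit was not always enough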;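 further: slope of raw intensity against log time taken from 70 to 1610 s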); details: recombinant KvBeta, 4-cyanobenzaldehyde reduction, at 10 µM, stronger effect = higher value
[5] = molecular target: Voltage-gated potassium channel subunit beta-2 (Rattus norvegicus) (UniProt P62483); assay: enhancers of rat Kvbeta2 NADPH turnover – biochemical, NADPH fluorescence, primary screen (AID 623;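 active means NADPH fluorescence slope more negative than the mean of all samples by about 3 SD, 99.7% confidence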;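 further: fluorescence intensity change per second fitted from 20 to 320 s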); details: Recombinant KvBeta, NADPH fluorescence decrease slope, 10 min; at 10 µM; stronger effect = lower value
[6] = molecular target: Alpha-2C adrenergic receptor (Homo sapiens) (UniProt P18825); assay: compounds altering alpha2C-coupled GIRK flux – cell-based, HEK293 alpha2C/GIRK1/2, thallium flux, primary screen (AID 624;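 active means fluorescence slope after compound addition differing from the mean of all screened samples at 99.7% confidence, in either direction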;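 further: slope of fluorescence ratio to pre-addition baseline per second over 15 to 24 s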); details: thallium flux BTC fluorescence, at 10 µM, actives lie on both sides
[7] = blockers of RIG-like receptor reporter activation – cell-based, Sendai virus stimulus, luciferase, 10K MLSCN set, TLR/RLR signaling modifier project, primary screen (AID 602276;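 active means inhibition at or above 50% at 10 µM; inactive means inhibition below 50%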;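 further: firefly luciferase from ISG56 promoter only with Renilla not read in this screen; 0% = Sendai virus plus DMSO and 100% = medium plus DMSO without virus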); details: HEK293 RL24 IRF3 luciferase reporter, at 10 µM, stronger effect = higher value
[8] = TLR3 IRF3 reporter activation blockers – cell-based, poly I:C stimulus, luciferase, 10K MLSCN set, primary screen (AID 602277); details: HEK293-TLR3 RL24 IRF3 luciferase reporter, at 10 µM, stronger effect = higher value

Sequence of Alpha-2C adrenergic receptor (Homo sapiens) (P18825 whole entry, looked up): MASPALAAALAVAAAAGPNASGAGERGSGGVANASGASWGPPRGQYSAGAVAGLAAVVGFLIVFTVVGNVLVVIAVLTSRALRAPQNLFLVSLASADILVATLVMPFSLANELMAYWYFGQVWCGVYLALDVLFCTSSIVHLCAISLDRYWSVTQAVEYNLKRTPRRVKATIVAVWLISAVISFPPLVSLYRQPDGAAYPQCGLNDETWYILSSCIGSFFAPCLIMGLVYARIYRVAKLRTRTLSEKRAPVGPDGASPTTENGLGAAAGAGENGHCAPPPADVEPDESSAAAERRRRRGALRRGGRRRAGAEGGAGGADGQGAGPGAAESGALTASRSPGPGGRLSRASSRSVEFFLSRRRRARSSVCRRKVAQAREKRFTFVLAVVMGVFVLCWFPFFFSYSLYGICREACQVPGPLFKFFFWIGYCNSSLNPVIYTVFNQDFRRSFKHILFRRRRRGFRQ
Sequence of Voltage-gated potassium channel subunit beta-2 (Rattus norvegicus) (P62483 whole entry, looked up): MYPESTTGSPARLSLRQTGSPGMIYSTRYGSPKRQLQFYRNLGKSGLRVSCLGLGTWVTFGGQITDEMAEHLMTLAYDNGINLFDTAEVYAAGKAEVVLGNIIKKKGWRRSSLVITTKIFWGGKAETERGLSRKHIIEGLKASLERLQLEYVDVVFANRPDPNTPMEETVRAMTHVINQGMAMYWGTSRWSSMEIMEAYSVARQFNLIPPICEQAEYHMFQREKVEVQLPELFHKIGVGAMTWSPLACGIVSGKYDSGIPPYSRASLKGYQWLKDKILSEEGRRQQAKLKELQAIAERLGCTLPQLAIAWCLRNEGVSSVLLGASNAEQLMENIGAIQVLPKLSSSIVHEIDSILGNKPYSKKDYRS

SMILES | cell count [1] | inhibition [1] | inhibition of aggregation [2] | nuclei count [2] [%] | inhibition [3] | nuclei count [3] [%] | fluorescence slope [4] | NADPH fluorescence slope [5] | slope [6] | inhibition [7] | inhibition [8]
CCOC(=O)c1c(NC(=O)c2cccs2)sc(C)c1C | 396 | -6% (inactive) | -20% (inactive) | 102 | -107% (inactive) | 125 | -0.307 (inactive) | 1.4e-05 (inactive) | 0.00436 (inactive) | 12.5% (inactive) | 2.83% (inactive)
CCC(C)C(=O)Nc1nc2c(s1)C(=O)CC(C)(C)C2 (stereo not drawn) | 612 | 6.9% (inactive) | -4.2% (inactive) | 102 | -8.8% (inactive) | 115 | -0.553 (inactive) | -2.6e-05 (inactive) | 0.00723 (inactive) | -7.18% (inactive) | -6.11% (inactive)
O=C(c1cnn2c(C(F)F)cc(C3CC3)nc12)N1CCOCC1 | 666 | -0.3% (inactive) | 3.1% (inactive) | 96.7 | -13.3% (inactive) | 94.3 | -0.376 (inactive) | 2.5e-06 (inactive) | 0.00295 (inactive) | 6.43% (inactive) | 18.5% (inactive)
CCc1ccc(N2CC(C(=O)OCC(=O)Nc3cc(C)on3)CC2=O)cc1 (stereo not drawn) | 465 | 5.3% (inactive) | -4.7% (inactive) | 102 | -6.8% (inactive) | 92.3 | -0.368 (inactive) | -2.5e-05 (inactive) | 0.00565 (inactive) | 5.09% (inactive) | 20.1% (inactive)
CN1CCN(C(c2cccc(C(F)(F)F)c2)c2nnnn2C(C)(C)C)CC1 (stereo not drawn) | 337 | -6% (inactive) | 32.7% (inactive) | 73.7 | -68.4% (inactive) | 94.8 | -0.591 (inactive) | -2.7e-05 (inactive) | 0.00442 (inactive) | 19.1% (inactive) | 22.7% (inactive)
Nc1ncnc(Nc2ccccc2C(F)(F)F)n1 | 382 | -3.3% (inactive) | -11.5% (inactive) | 100 | -8% (inactive) | 107 | -0.487 (inactive) | 4.7e-05 (inactive) | 0.00593 (inactive) | -28.4% (inactive) | -11.7% (inactive)
CC(=O)N1CCN=C1SCc1c(F)cccc1Cl | 509 | 9.8% (inactive) | -12.4% (inactive) | 110 | 9.3% (inactive) | 93.3 | -0.626 (inactive) | 1.8e-05 (inactive) | 0.00565 (inactive) | -11.7% (inactive) | 4.78% (inactive)
Cc1cc(Cl)ccc1OCC(=O)Nn1c(C)ccc1C | 480 | -4.9% (inactive) | -6.4% (inactive) | 94.5 | -16.2% (inactive) | 136 | -0.525 (inactive) | -3.9e-05 (inactive) | 0.00483 (inactive) | 11.6% (inactive) | 15.5% (inactive)
Cn1c(SCC(=O)Nc2cccc3ccccc23)nc(O)cc1=O | 548 | -0.9% (inactive) | -2.1% (inactive) | 113 | 17.2% (inactive) | 120 | -0.42 (inactive) | -4.6e-05 (inactive) | 0.00441 (inactive) | 11.6% (inactive) | 15.1% (inactive)
Cc1cc(Nc2ccc(C(=O)O)cc2)n2nc(C)nc2n1 | 822 | 3.9% (inactive) | 9.8% (inactive) | 109 | -13.7% (inactive) | 106 | -0.543 (inactive) | -1.5e-05 (inactive) | 0.00685 (inactive) | 7.19% (inactive) | 21% (inactive)
O=C(Cn1ncc2c1-c1ccccc1OC2)N1CCN(c2ccccn2)CC1 | 631 | -1.1% (inactive) | -24.9% (inactive) | 131 | -55.8% (inactive) | 111 | -0.587 (inactive) | -5.3e-05 (inactive) | 0.00617 (inactive) | 3.72% (inactive) | 26.9% (inactive)
COC(=O)c1ccccc1NC(=O)C1CC(=O)N(c2ccccc2)C1 (stereo not drawn) | 576 | -5.8% (inactive) | 13.9% (inactive) | 99.5 | -18.1% (inactive) | 106 | -0.496 (inactive) | -5.9e-05 (inactive) | 0.00531 (inactive) | 10.2% (inactive) | 6.98% (inactive)
C/C=C/c1ccc(OCCn2cncn2)c(OC)c1 | 746 | -6.6% (inactive) | -27.6% (inactive) | 132 | -73.8% (inactive) | 120 | -0.519 (inactive) | 3.6e-05 (inactive) | 0.00659 (inactive) | -19.9% (inactive) | 2% (inactive)
CC(C)(C)NC(=O)CN(C(=O)CS(=O)CC(=O)Nc1ccc(F)cc1)c1ccc(Cl)cc1 (stereo not drawn) | 879 | -4.2% (inactive) | 3.2% (inactive) | 66.8 | -9.8% (inactive) | 118 | -0.35 (inactive) | 1.3e-05 (inactive) | 0.00479 (inactive) | 19.1% (inactive) | 19.5% (inactive)
CC1=C(C(N)=O)C(c2ccncc2)n2nc(-c3ccccc3Cl)nc2N1 (stereo not drawn) | 617 | 0% (inactive) | 5.7% (inactive) | 92.1 | -1.2% (inactive) | 109 | -0.528 (inactive) | -2.9e-05 (inactive) | 0.00735 (inactive) | 3.63% (inactive) | 21.9% (inactive)
O=C(Nn1cnnc1)c1cc2c(s1)CCCC2 | 346 | -3.4% (inactive) | -5.7% (inactive) | 108 | -41.7% (inactive) | 112 | -0.411 (inactive) | -4.9e-05 (inactive) | 0.00357 (inactive) | -4.21% (inactive) | 7.24% (inactive)
CCOc1ccc(-c2c(C#N)c(N)nc3c2c(=O)n(C)c(=O)n3C)cc1OC | 702 | -1.1% (inactive) | 7.8% (inactive) | 108 | -7.5% (inactive) | 103 | -0.486 (inactive) | -5.7e-05 (inactive) | 0.00459 (inactive) | 14.3% (inactive) | 16.4% (inactive)
CCOC(=O)c1cccc(NC(=O)CSc2nnc(-c3cccnc3)n2C)c1 | 505 | -0.3% (inactive) | 8.9% (inactive) | 97.6 | -100% (inactive) | 134 | -0.285 (inactive) | -5.6e-05 (inactive) | 0.00612 (inactive) | 8.88% (inactive) | 10.4% (inactive)
Cc1cc(Oc2ccccc2)nc(-c2ccccc2)n1 | 763 | 4.4% (inactive) | -2.1% (inactive) | 99.1 | 62.8% (active) | 70.6 | -0.484 (inactive) | -8.7e-05 (inactive) | 0.00573 (inactive) | -19.4% (inactive) | -47.5% (inactive)
Cc1nnc(SCC(=O)Nc2ccc(Br)cn2)[nH]c1=O | 359 | -8.5% (inactive) | 18.1% (inactive) | 117 | -43.2% (inactive) | 114 | -0.426 (inactive) | -1.1e-05 (inactive) | 0.00432 (inactive) | 15.8% (inactive) | 5.27% (inactive)
N#CCc1c(C#N)c(N)nc(N2CCN(S(=O)(=O)c3ccccc3)CC2)c1C#N | 349 | 1.3% (inactive) | -7.2% (inactive) | 96.4 | 14.3% (inactive) | 108 | -0.427 (inactive) | -4.2e-05 (inactive) | 0.00665 (inactive) | 11% (inactive) | 34.3% (inactive)
COc1ccccc1CNC(=O)CCNC(=O)Cn1ccc2ccccc2c1=O | 749 | -23.7% (inactive) | 8.2% (inactive) | 107 | -16.3% (inactive) | 116 | 0.0111 (inactive) | -1.6e-05 (inactive) | 0.00394 (inactive) | 7.16% (inactive) | 6.29% (inactive)
COc1cccc(NC(=O)N2CCN(c3cccc(C)c3C)CC2)c1 | 647 | -5.2% (inactive) | -12.7% (inactive) | 75.8 | -139% (inactive) | 93.3 | -0.455 (inactive) | -4.9e-05 (inactive) | 0.00389 (inactive) | -24.5% (inactive) | -55.2% (inactive)
Cc1cccc(NC(=O)C2CCCN2C(=O)OCC(C)C)c1C (stereo not drawn) | 728 | -6.9% (inactive) | -27.8% (inactive) | 109 | -120% (inactive) | 119 | -0.322 (inactive) | -6.4e-05 (inactive) | 0.00484 (inactive) | 5.88% (inactive) | 14.1% (inactive)
CCC(=O)Nc1ccc(Cl)c(NC(=O)C(C)C)c1 | 410 | 0.3% (inactive) | -10.3% (inactive) | 105 | -111% (inactive) | 81.5 | -0.47 (inactive) | -3.3e-05 (inactive) | 0.00567 (inactive) | 5.28% (inactive) | 25.2% (inactive)
Cn1c(SCC(N)=O)nnc1C1CCN(C(=O)NCc2ccccc2)CC1 | 325 | 6.8% (inactive) | -6.1% (inactive) | 99.8 | -74.7% (inactive) | 108 | -0.385 (inactive) | -5.9e-05 (inactive) | 0.00348 (inactive) | 5.51% (inactive) | 21.8% (inactive)
O=C(c1ccccc1-c1nc(-c2ccccc2)no1)N1CCCC1 | 600 | -8.6% (inactive) | 0.7% (inactive) | 90.5 | 51% (inactive) | 85.6 | -0.534 (inactive) | -2.8e-05 (inactive) | 0.00572 (inactive) | -20.5% (inactive) | -38.1% (inactive)
CC(C)(C)c1cc(CCC(=O)N2CCNCC2)c(C(C)(C)C)cc1O | 557 | -31.3% (inactive) | 18.7% (inactive) | 102 | -57% (inactive) | 101 | -0.411 (inactive) | -9e-05 (inactive) | 0.00515 (inactive) | 13.9% (inactive) | 27.5% (inactive)
